In the supplement of paper PMC10849652:
Of roughly 7,900 targets only a part is listed; those with a hit were picked by preference. About 0.6% of all pairs of compound and target were hits.

What follows are targets tested with c1cn2cc(-c3ccc4cn[nH]c4c3)nc(Nc3ccc(N4CCOCC4)cc3)c2n1 [entospletinib] (assay: log2 fold change, soluble protein after heating vs DMSO (PISA); higher = thermal stabilisation; K562 cells, 10 uM, 30 min; active = over 0.2 and 3.5 SD of the protein, either way, in both replicates (recomputed)).
Method in brief: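 Quantification of soluble protein used TMTpro 16plex LC-MS/MS, with channel sums equalised. Samples were the supernatant after 21,000xg for 90 min of pooled aliquots from K562 cells (2×10^6 cells/mL) treated with 10 μM compound for 30 min, heated for 3 min over 48°C-58°C, and extracted in PBS with 0.5% NP-40 at 4°C. Values, from duplicates, describe thermal stability against control samples on a log2 fold-change scale.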

Sequence of UniProt Q8NEW0 (Q8NEW0 whole entry, looked up): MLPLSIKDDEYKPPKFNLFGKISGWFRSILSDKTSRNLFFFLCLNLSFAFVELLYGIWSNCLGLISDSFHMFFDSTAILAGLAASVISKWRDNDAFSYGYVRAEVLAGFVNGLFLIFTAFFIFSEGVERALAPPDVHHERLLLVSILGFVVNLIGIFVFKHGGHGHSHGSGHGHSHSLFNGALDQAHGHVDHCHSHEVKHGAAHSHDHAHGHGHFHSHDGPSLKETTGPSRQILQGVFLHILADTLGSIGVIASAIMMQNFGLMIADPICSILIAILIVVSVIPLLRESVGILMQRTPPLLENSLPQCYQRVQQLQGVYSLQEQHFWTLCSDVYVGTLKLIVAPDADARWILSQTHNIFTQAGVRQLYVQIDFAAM
Sequence of UniProt Q9H254 (Q9H254 whole entry, looked up): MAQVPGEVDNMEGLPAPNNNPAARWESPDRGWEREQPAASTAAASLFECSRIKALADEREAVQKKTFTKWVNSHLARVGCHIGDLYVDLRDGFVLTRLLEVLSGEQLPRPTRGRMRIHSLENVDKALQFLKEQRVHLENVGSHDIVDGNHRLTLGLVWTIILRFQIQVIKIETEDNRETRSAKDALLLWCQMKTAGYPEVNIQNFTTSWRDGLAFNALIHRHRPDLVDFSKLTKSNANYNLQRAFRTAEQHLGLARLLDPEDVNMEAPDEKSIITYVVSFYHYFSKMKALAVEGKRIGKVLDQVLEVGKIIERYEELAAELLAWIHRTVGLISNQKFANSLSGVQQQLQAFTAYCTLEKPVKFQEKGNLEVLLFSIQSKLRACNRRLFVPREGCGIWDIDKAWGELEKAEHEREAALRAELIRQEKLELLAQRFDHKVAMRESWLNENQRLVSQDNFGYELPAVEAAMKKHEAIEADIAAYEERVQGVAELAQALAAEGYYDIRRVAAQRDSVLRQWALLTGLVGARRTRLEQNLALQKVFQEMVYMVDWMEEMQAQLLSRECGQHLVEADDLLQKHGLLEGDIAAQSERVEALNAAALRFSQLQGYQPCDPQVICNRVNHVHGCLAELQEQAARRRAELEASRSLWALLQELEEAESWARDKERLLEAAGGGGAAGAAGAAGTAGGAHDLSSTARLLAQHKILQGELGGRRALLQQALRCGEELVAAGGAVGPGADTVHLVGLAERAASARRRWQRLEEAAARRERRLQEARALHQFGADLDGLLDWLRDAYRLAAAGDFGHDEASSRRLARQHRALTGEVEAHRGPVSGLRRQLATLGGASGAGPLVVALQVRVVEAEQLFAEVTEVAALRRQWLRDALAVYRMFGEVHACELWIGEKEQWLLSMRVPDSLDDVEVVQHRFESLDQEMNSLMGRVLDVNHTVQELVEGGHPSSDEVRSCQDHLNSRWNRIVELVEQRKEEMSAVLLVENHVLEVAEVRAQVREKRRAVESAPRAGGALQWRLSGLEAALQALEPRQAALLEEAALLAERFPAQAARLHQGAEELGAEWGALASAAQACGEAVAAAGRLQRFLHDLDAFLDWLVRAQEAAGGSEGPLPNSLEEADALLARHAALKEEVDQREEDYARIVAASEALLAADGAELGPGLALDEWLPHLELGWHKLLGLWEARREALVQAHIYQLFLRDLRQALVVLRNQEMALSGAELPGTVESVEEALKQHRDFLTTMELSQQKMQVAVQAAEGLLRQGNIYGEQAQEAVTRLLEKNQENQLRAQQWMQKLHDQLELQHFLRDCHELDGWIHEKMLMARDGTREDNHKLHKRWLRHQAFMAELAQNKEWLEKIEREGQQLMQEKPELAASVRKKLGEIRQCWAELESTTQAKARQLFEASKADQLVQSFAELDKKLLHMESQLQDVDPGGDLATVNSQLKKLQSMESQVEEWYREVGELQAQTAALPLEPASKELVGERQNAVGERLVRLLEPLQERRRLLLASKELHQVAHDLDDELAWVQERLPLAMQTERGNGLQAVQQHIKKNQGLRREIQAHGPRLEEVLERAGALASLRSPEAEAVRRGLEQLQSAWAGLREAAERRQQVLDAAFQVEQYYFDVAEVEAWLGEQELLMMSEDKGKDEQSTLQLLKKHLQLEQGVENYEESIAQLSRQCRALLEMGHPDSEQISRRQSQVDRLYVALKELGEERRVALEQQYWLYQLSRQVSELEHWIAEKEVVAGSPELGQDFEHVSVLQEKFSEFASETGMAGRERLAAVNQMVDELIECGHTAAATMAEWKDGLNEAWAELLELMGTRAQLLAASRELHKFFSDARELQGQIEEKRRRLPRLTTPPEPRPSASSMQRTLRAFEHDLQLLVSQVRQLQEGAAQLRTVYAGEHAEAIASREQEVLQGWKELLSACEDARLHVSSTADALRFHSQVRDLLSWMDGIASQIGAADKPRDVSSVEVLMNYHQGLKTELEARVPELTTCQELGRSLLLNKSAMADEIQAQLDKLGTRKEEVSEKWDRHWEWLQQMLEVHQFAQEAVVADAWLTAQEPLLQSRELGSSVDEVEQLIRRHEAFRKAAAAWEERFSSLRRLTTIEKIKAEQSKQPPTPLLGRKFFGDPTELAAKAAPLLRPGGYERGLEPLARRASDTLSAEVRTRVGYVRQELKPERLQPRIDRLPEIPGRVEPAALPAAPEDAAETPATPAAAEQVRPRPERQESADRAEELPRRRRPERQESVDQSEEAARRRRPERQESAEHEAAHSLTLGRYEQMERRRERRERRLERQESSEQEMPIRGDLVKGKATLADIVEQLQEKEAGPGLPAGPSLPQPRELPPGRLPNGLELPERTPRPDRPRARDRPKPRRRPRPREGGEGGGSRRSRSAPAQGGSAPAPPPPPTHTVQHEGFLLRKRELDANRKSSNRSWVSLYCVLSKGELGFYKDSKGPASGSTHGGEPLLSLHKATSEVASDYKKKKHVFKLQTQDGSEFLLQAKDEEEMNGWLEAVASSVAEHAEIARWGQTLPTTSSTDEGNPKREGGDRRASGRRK
Sequence of UniProt Q9BUA3 (Q9BUA3 whole entry, looked up): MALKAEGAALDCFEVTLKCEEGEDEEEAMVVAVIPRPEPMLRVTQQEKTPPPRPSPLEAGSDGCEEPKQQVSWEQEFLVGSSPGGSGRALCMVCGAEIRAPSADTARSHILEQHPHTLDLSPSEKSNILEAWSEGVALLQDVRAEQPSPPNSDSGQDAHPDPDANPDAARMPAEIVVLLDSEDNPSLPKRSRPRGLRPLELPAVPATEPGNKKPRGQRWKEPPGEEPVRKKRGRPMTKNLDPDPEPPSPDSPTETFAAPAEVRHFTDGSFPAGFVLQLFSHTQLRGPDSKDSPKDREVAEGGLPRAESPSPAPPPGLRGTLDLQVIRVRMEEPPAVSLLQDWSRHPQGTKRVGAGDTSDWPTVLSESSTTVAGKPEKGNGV
Sequence of UniProt Q9BZD2 (Q9BZD2 whole entry, looked up): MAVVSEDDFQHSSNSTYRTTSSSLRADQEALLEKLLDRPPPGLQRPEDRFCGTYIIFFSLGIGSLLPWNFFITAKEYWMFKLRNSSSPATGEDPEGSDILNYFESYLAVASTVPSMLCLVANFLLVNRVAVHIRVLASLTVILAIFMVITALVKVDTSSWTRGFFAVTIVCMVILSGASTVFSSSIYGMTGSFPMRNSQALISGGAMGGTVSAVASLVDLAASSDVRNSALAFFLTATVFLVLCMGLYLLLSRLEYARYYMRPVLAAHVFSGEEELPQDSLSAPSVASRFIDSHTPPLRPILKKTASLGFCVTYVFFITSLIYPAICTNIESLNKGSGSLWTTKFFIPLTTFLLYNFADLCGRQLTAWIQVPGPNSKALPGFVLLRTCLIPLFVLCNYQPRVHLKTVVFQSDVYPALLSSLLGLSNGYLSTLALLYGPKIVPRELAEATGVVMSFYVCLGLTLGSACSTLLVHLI
Sequence of UniProt Q92797 (Q92797 whole entry, looked up): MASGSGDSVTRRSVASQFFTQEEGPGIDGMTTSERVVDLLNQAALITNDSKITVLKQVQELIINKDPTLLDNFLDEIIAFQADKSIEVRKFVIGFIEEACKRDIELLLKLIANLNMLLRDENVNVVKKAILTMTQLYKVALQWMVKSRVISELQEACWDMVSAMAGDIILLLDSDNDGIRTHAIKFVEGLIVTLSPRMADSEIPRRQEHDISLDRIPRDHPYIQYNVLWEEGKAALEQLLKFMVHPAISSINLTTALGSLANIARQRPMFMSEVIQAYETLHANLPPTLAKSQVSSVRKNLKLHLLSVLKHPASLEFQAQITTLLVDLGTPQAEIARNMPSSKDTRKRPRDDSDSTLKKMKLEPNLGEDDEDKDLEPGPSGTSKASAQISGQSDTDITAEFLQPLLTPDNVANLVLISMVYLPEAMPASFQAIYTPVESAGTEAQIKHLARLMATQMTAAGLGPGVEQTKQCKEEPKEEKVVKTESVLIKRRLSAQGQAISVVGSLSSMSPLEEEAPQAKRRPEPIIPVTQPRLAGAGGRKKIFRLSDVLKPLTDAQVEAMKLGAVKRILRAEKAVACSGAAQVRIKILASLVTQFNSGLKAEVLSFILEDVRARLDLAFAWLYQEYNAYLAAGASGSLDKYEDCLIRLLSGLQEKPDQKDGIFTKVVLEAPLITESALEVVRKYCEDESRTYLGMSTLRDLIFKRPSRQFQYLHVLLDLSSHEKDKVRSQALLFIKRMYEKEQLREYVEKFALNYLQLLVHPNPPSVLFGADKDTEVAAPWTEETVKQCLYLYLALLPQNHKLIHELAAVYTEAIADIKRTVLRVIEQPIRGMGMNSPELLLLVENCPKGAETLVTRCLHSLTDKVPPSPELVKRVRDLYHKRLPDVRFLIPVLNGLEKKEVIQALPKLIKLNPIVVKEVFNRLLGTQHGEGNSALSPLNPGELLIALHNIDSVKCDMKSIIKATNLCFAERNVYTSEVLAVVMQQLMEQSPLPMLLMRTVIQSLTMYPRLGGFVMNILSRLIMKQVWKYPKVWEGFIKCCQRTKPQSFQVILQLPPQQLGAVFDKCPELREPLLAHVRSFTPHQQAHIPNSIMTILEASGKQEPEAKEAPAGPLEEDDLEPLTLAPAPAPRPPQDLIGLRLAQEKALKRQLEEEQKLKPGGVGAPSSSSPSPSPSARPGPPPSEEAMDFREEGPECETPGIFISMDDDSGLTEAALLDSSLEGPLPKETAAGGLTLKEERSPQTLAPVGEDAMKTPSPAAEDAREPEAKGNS

log2 fold change, inactive:
TJP2 isoform 7 (UniProt Q9UDY2) 0.037
SPTBN4 (UniProt Q9H254) 0
SLC27A2 (UniProt O14975) 0.063
SPINDOC (UniProt Q9BUA3) 0.018
SUOX (UniProt P51687) 0.03
SPART (UniProt Q8N0X7) -0.005
TAMM41 isoform 3 (UniProt Q96BW9) -0.039
SSR3 isoform 2 (UniProt Q9UNL2) -0.012
TBC1D15 isoform 3 (UniProt Q8TC07) 0.007
SMARCA5 (UniProt O60264) 0.099
STEAP3 isoform 2 (UniProt Q658P3) -0.038
THYN1 (UniProt Q9P016) 0.011
SURF2 (UniProt Q15527) 0.047
SMPD4 isoform 4 (UniProt Q9NXE4) 0.143
SMAD9 (UniProt O15198) -0.026
SPAG9 isoform 4 (UniProt O60271) 0.003
TGFBRAP1 (UniProt Q8WUH2) 0.056
TBRG4 (UniProt Q969Z0) -0.027
STAM2 (UniProt O75886) 0.052
SLC35B4 (UniProt Q969S0) 0.033
SPAST (UniProt Q9UBP0) 0
SUPT16H (UniProt Q9Y5B9) -0.055
TENT5C (UniProt Q5VWP2) 0.019
SYMPK (UniProt Q92797) -0.015
SLC38A7 (UniProt Q9NVC3) 0.004
SYNE2 isoform 2 (UniProt Q8WXH0) -0.069
SLC30A7 (UniProt Q8NEW0) -0.201
STK38 (UniProt Q15208) -0.033
TBC1D5 isoform 2 (UniProt Q92609) -0.02
SLC29A3 (UniProt Q9BZD2) 0.023
SURF1 (UniProt Q15526) 0.029
SLC7A6OS (UniProt Q96CW6) 0.052
SRSF4 (UniProt Q08170) 0.134
SRSF6 (UniProt Q13247) 0.29
SNX6 (UniProt Q9UNH7) -0.019
